Reference: PubChem BioAssay AID1159580 (chemical genetic matrix, 2015)
Hit rate of the full screen: of about 5,500 compounds, about 2,000 (36%) were called active. Roughly 18% stayed inconclusive and do not appear here. No stated cut-off is given here; in the data, active means normalized growth mostly below about 0.91 (no sharp cut-off); inconclusive means no clear call, values can overlap the other calls; inactive means mostly above about 0.92. Some of the results follow.

Assay: chemical genetic growth profiling, strain panel (AID 1159580);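 further: tested at 20 µM; growth read once vehicle control cultures reached saturation at 30 °C; 1 = growth at the plate median or of vehicle wells; lower values mean less growth of the strain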
Conditions: S. cerevisiae deletion strains, growth OD

Measured: normalized growth

COc1ccc(-c2cc(=O)c3c(OC)cccc3o2)cc1
inactive: locus YBR021W, strain FUR4, active compounds read low 0.978 | locus YBR229C, strain ROT2, active compounds read low 1.04 | locus YCL029C, strain bik1, active compounds read low 1.05 | locus YDL035C, strain GPR1, active compounds read low 1.03 | locus YDL074C, strain BRE1, active compounds read low 1.09 | locus YDL101C, strain DUN1, active compounds read low 1.03 | locus YDL185W, strain tfp1, active compounds read low 1.02 | locus YDL192W, strain arf1, active compounds read low 1.06 | locus YDR101C, strain arx1, active compounds read low 1.01 | locus YDR162C, strain NBP2, active compounds read low 1.05 | locus YDR318W, strain mcm21, active compounds read low 1.03 | locus YDR388W, active compounds read low 1.04 | locus YDR502C, strain sam2, active compounds read low 1.01 | locus YER110C, active compounds read low 1.02 | locus YER155C, strain BEM2, active compounds read low 1.03 | locus YER167W, strain BCK2, active compounds read low 1.04 | locus YGL078C, strain dbp3, active compounds read low 0.944 | locus YGL086W, strain mad1, active compounds read low 1.01 | locus YGL248W, strain PDE1, active compounds read low 1.05 | locus YGR135W, strain pre9, active compounds read low 1 | locus YGR252W, strain gcn5, active compounds read low 0.89 | locus YHR079C, strain IRE1 (second series), active compounds read low 1.02 | locus YHR094C, strain hxt1, active compounds read low 1.01 | locus YHR129C, strain ARP1, active compounds read low 1.06 | locus YHR200W, strain rpn10, active compounds read low 1.04 | locus YIL066C, strain RNR3, active compounds read low 1.06 | locus YIL073C, strain SPO22, active compounds read low 1.11 | locus YIL125W, strain kgd1, active compounds read low 1.04 | locus YIR030C, strain dcg1, active compounds read low 1.05 | locus YJL095W, strain BCK1, active compounds read low 1.1 | locus YJL134W, strain LCB3, active compounds read low 1.04 | locus YJL168C, strain set2, active compounds read low 1.03 | locus YJL187C, strain SWE1 (second series), active compounds read low 1.03 | locus YJR043C, strain POL32, active compounds read low 1.04 | locus YJR075W, strain HOC1, active compounds read low 1.06 | locus YKL009W, strain mrt4, active compounds read low 0.911 | locus YKL068W, active compounds read low 1.02 | locus YKL085W, strain MDH1 (second series), active compounds read low 1.04 | locus YKL085W, strain MDH1, active compounds read low 1.04 | locus YKR001C, strain vps1, active compounds read low 1.09 | locus YLR039C, strain RIC1, active compounds read low 1.28 | locus YLR058C, strain SHM2, active compounds read low 1.03 | locus YLR102C, strain apc9, active compounds read low 1.02 | locus YLR262C, strain YPT6, active compounds read low 1.21 | locus YLR268W, strain sec22, active compounds read low 1.02 | locus YLR371W, strain rom2, active compounds read low 1.06 | locus YLR418C, strain cdc73, active compounds read low 1.12 | locus YML016C, strain PPZ1, active compounds read low 1.05 | locus YML032C, strain rad52, active compounds read low 0.998 | locus YML124C, strain tub3, active compounds read low 1.03 | locus YMR078C, strain ctf18, active compounds read low 1.03 | locus YMR223W, strain ubp8, active compounds read low 1.01 | locus YMR307W, strain GAS1, active compounds read low 1.22 | locus YNL067W, strain RPL9B, active compounds read low 1.04 | locus YNL153C, strain GIM3, active compounds read low 1.02 | locus YNL233W, strain BNI4, active compounds read low 1.08 | locus YNL250W, strain rad50, active compounds read low 1.05 | locus YNL271C, strain bni1, active compounds read low 1.04 | locus YNL298W, strain CLA4, active compounds read low 0.98 | locus YNL307C, strain MCK1, active compounds read low 1.03 | locus YNL322C, strain KRE1, active compounds read low 1.04 | locus YNR052C, strain pop2, active compounds read low 1.01 | locus YOL006C, strain TOP1, active compounds read low 1.25 | locus YOL012C, strain htz1 1.26 | locus YOL147C, strain pex11, active compounds read low 1.03 | locus YOR061W, strain CKA2, active compounds read low 1.05 | locus YOR069W, strain VPS5, active compounds read low 1.04 | locus YOR136W, strain idh2, active compounds read low 1.03 | locus YOR144C, strain elg1, active compounds read low 1.01 | locus YOR184W, strain ser1, active compounds read low 1.01 | locus YOR316C, strain cot1, active compounds read low 1.02 | locus YPR119W, strain clb2, active compounds read low 1.05 | locus YPR141C, strain kar3, active compounds read low 1.05 | locus YPR163C, strain tif3, active compounds read low 1.02 | locus YPR167C, strain met16, active compounds read low 1.02 | strain wtn01, active compounds read low 1.01
